Biological target: Integrin alpha-4 (Homo sapiens) (UniProt P13612)
Experiment: VLA-4 ligand competition with LDV-FITC, dose response, orthogonal assay, cell-based, plate-based, flow cytometry, set 2 (AID 588446)
Details: cells, LDV-FITC binding displacement; series mostly up to 66.7 µM; inhibition: at the top concentration;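 active means dose fit with top-dose inhibition above 36% and EC50 error under a fifth of EC50, and EC50 under 30 µM; inactive means the rest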

Chain of Integrin alpha-4 (Homo sapiens) (P13612 whole entry, looked up): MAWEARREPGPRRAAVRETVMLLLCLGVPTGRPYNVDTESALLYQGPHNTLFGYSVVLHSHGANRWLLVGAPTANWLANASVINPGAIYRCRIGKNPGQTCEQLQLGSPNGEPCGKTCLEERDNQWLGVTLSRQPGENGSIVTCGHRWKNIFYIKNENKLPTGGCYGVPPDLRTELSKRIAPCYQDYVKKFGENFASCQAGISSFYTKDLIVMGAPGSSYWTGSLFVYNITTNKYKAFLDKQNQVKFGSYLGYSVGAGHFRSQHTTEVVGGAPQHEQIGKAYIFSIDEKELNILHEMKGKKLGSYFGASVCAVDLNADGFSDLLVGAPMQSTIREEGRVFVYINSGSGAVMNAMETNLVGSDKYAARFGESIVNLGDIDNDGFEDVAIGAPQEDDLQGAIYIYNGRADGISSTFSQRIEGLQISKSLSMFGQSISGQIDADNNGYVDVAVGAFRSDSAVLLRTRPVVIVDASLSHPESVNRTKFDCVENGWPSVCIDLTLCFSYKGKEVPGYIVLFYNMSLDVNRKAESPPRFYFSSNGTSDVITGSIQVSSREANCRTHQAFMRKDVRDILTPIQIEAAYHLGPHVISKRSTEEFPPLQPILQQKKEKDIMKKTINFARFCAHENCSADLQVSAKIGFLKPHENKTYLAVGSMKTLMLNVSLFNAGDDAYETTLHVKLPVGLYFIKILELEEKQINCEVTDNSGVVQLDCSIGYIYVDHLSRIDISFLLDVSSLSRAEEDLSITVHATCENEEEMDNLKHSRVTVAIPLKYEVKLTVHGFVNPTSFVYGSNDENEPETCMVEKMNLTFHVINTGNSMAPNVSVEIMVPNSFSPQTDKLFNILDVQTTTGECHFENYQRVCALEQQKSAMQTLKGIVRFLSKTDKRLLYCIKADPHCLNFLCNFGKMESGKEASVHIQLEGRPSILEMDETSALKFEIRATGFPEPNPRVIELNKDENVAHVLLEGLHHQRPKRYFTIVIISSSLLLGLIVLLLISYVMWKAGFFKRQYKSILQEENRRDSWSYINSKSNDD

inhibition, inactive:
Cc1oc(-c2cccs2)nc1CN1C(=O)C2CC=CCC2C1=O (centres undefined) -24.5
CSc1ccccc1OCc1cc(C(=O)N2CCCC2)no1 10.1
CN(Cc1ccco1)C(=O)c1ccc(-n2cnc3ccccc32)cc1 20.4
COc1ccccc1Cn1c(C2CC(=O)N(C)C2)nc2ccccc21 (centres undefined) 29.8
Cc1nc(C)c(C(=O)N2CCCC2c2nc3ccccc3s2)s1 (centres undefined) 14.2
Cc1ccc(-c2nc(CN3C(=O)C4CC=CCC4C3=O)cs2)cc1 (centres undefined) 36.7
CC(=O)N(C)Cc1nc2ccccc2n1CCOc1ccc(C)cc1 4.65
CCN1CC(c2nc3ccccc3n2CCOc2ccccc2)CC1=O (centres undefined) 7.23
CCn1c(C2CC(=O)N(CCc3ccccc3)C2)nc2ccccc21 (centres undefined) 82.5
COCCn1c(C2CC(=O)N(Cc3ccco3)C2)nc2ccccc21 (centres undefined) 30.4
Cc1nc2ccccc2n1CCc1noc(COc2ccccc2)n1 17.5
CN1CC(c2nc3ccccc3n2CCOc2ccccc2)CC1=O (centres undefined) 33.1
Cn1cc(C(=O)N2CCCC2c2nc3ccccc3s2)cn1 (centres undefined) 18.8
COc1ccc(C2CCCN2C(=O)c2sccc2C)cc1OC (centres undefined) 30.2
COCCn1c(C2CC(=O)N(c3ccccc3C)C2)nc2ccccc21 (centres undefined) -15
O=C1C2CC=CCC2C(=O)N1Cc1csc(Cc2ccccc2)n1 (centres undefined) 12.2
Cc1cc(C(=O)N2CCCC2c2nc3ccccc3s2)on1 (centres undefined) 21.9
CCN1CC(c2nc3ccccc3n2Cc2ccccc2)CC1=O (centres undefined) 5.84
COc1cc(OCc2ccccc2)ccc1CN1CCN(C)CC1 29.6
O=C(c1ccc(OCCN2CCCCC2)cc1)c1c(-c2ccc(O)cc2)sc2cc(O)ccc12 -53.4
CCOc1ccccc1N1CC(c2nc3ccccc3n2C)CC1=O (centres undefined) 13.8
COCC(=O)N1CCC2(CCCN(CCc3ccccc3)C2=O)C1 (centres undefined) 88.4
COCCn1c(C2CC(=O)N(c3cccc(C)c3)C2)nc2ccccc21 (centres undefined) -7.74
Cc1cc(C(=O)N2CCCC2c2ccc3c(c2)OCCO3)sc1C (centres undefined) 17
CCn1c(C2CC(=O)N(c3ccccc3OC)C2)nc2ccccc21 (centres undefined) 29
CCOCCn1c(C2CC(=O)N(c3ccccc3)C2)nc2ccccc21 (centres undefined) 18.9
COc1ccccc1N1CCN(CC(=O)c2ccc(F)cc2)CC1 13.7
COc1ccc(-c2nn(Cc3ccccc3)cc2C(=O)N2CCC2)cc1 7.1
Cc1ccc(C)n1-c1ccc(C(=O)N(C)Cc2ccco2)cc1 38.8

Source: PubChem BioAssay AID588446 (NMMLSC, 2011)
